Source: PubChem BioAssay
Calls of active or inactive are those of the source.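 Rule for the calls: active = viability loss from added drug above about 55%, and viability with drug at most 40%, in both replicates (limit read from the data, passing the limit was not always enough); inconclusive = both conditions met in only one replicate; inactive = neither replicate meets both conditions.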

Test: reversal of MRP1-mediated doxorubicin resistance, pilot screen, H69AR cells, doxorubicin co-treatment (AID 601)
Settings: H69AR cells + 2 uM doxorubicin, CellTiter-Glo, 72 h; at 10 µM; stronger effect = higher value

| SMILES | differential viability (reversal) |
| --- | --- |
| Cc1nc(CNS(=O)(=O)c2ccc3c(c2)OCCO3)cs1 | -0.265% (inactive) |
| CCN(CCNC(=O)C1CCN(S(C)(=O)=O)CC1)c1ccccc1 | 5.42% (inactive) |
| CC(C)Cn1c(CN(Cc2ccccc2)Cc2ccccc2)nc2c1c(=O)n(C)c(=O)n2C | 1.2% (inactive) |
| CCc1ccc2c(CN(CC)Cc3nc4ccccc4c(=O)[nH]3)cc(=O)oc2c1 | 36.3% (inactive) |
| Cc1cc2oc(=O)cc(C)c2c(=O)o1 | 11.2% (inactive) |
| Cc1ccccc1NC(=O)NCCCN1CCN(C2CCCCC2)CC1 | 2.42% (inactive) |
| COc1ccc(S(=O)(=O)NCCC(=O)NC2CCCCCCC2)cc1 | 2.31% (inactive) |
| CCC(Oc1ccc2ccccc2c1)C(=O)O (stereo not given) | -1.54% (inactive) |
| COc1ccc(Br)cc1CNC(=O)CCc1nc(-c2ccc(C)cc2)no1 | 11.5% (inactive) |
| COc1ccc(S(=O)(=O)N2CCCC(C(=O)N3CCCCCC3)C2)cc1 (stereo not given) | -3.65% (inactive) |
| COc1ccccc1N1CC(O)=C(c2nc3ccccc3c(=O)[nH]2)C1=N | -13.9% (inactive) |
| COc1ccccc1NC(=O)C(O)C(O)C(=O)Nc1ccccc1OC (stereo not given) | 4.04% (inactive) |
| COc1cc(CC(=O)NCc2ccc3c(c2)OCO3)cc(OC)c1OC | 9.63% (inactive) |
| Cc1cc(OCC(=O)N2CCOCC2)cc2oc(=O)c3ccccc3c12 | -0.74% (inactive) |
| COc1cccc(NC(=O)COC(=O)c2ccco2)c1 | 2.71% (inactive) |
| CN(Cc1ccccc1)Cc1nc2c(c(=O)n(C)c(=O)n2C)n1Cc1ccc(Cl)cc1 | 1.76% (inactive) |
| CCc1ccc(NC(=O)C2CC(=O)N(C(C)C)C2)cc1 (stereo not given) | -3.8% (inactive) |
| CCOC(=O)N1CCN(c2c(N3CCN(c4ccccn4)CC3)c(=O)c2=O)CC1 | 9.85% (inactive) |
| COc1cccc(Oc2cnc(N)nc2-c2ccc(OC)cc2O)c1 | -47.3% (inactive) |
| O=C(CSc1ncnc2c1oc1ccccc12)Nc1ccccc1F | 7.33% (inactive) |

| SMILES | differential viability (reversal) |
| --- | --- |
| Cn1c(=O)c2c(nc(SCCCC#N)n2Cc2ccccc2F)n(C)c1=O | -4.56% (inactive) |
| Cn1c(=O)c2c([nH]c(=O)n2C)n(C)c1=O | -5.03% (inactive) |
| COc1ccc(-c2cc(C(=O)NCCc3ccccc3)no2)cc1OC | 3.29% (inactive) |
| CCCN1CCC(NC(=O)Nc2ccc(OC)c(OC)c2)CC1 | 4.61% (inactive) |
| c1nnc(NC2=NCCCCC2)s1 | 2.23% (inactive) |
| CCOC(=O)CSc1cn2c(n1)CCC2 | -2.28% (inactive) |
| COC(=O)c1sc(N2C(=O)C(O)=C(C(=O)c3ccc(C)o3)C2c2ccc(F)cc2)nc1C (stereo not given) | 61.4% (inactive) |
| CCOCCc1nnc(NC(=O)c2ccc(OC)c(OC)c2)s1 | -1.97% (inactive) |
| CN(C1CCCCC1)S(=O)(=O)c1ccc(NC(=O)c2ccco2)cc1 | 4.14% (inactive) |
| CCCOc1ccccc1NC(=O)c1c(-c2ccccc2)noc1C | 7.04% (inactive) |
| CCNC(=O)N(C(=O)NCC)n1c(C)nnc1C | 18.7% (inactive) |
| O=C(OCC#CCSc1nnc(-c2ccccc2)o1)c1cccs1 | 12.1% (inactive) |
| CC1(c2ccc(Cl)cc2)NC(=O)N(CC(=O)NC(=O)NCc2ccco2)C1=O (stereo not given) | 26.4% (inactive) |
| CCCN1C2=C(C(=O)CCC2)C(c2ccc(O)c(Br)c2)C2=C1CCCC2=O | -1.01% (inactive) |
| CCOC(=O)C1=C(CN2CCOCC2)NC(=O)NC1c1cc(C)ccc1C (stereo not given) | 16.7% (inactive) |
| Cc1ccc(C(C)C)c(OCCn2c(=O)oc3ccccc32)c1 | 13.5% (inactive) |
| Cc1ccc(-c2csc3nnc(SCC(=O)NCc4ccco4)n23)cc1 | 0.64% (inactive) |
| CC1CCN(C(=O)CCNS(=O)(=O)c2ccccc2)CC1 | 0.83% (inactive) |
| Cc1ccc(C)c(-n2c(CNC(=O)c3ccco3)nnc2SCC(=O)Nc2nnc(C)s2)c1 | 5.91% (inactive) |
| CSc1nc(=NC(C)=O)ss1 | -20% (inactive) |
